# Screens as filed in PubChem BioAssay.
# Rows were chosen to be rich in hits. Some 3.8% of all compounds tested hit in one or more screens of this group.
# ATXN2 expr inh: Primary qHTS for Inhibitors of ATXN expression; HEK-293 ATXN2-luciferase reporter, luminescence, 24 h; AID 1745845, 2022; actives 0.72% (n = 360,000); Potency, µM (highest dose often 57 µM), for inactives: at the highest dose activity change, negative = inhibition, actives largely listed as inhibitors; note: % is set by controls: 0 for no effect and ±100 for the full control effect; nearly all actives have a fitted effect of over 55% in size
#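 qHTS (up to 57 uM final) was run with 24 h compound exposure of reporter cells at 37 °C. Each well was multiplexed: SteadyGlo luminescence measured ATXN2-luciferase expression after a fluorogenic Gly-Phe-AFC viability readout (25 uM final).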
# HT1080-NT tox: qHTS for induction of synthetic lethality in tumor cells producing 2HG: qHTS for the HT-1080-NT fibrosarcoma cell line | actives 1.6% (n = 360,000) | AID 686970, 2013 | Potency, µM (doses to about 46.1 µM), without a hit: top-dose activity, negative = less viability, usual class: cytotoxic | HT-1080-NT fibrosarcoma viability, CellTiter-Glo ATP luminescence, 48 h;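 note: NT is the 2HG producing partner of a matched IDH1 knockdown line; 0% = DMSO-treated cells and -100% = media-only wells without cells; nearly all actives have a fitted effect of over 55% in size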
#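 Compounds were tested in concentration-response format on HT-1080-NT cells for 48 hours at 37 degrees C. Cell viability came from CellTiter-Glo luminescence; curves were classified by r2, response magnitude and activity.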
# HT1080 IDH1KD tx: qHTS for induction of synthetic lethality in tumor cells producing 2HG: qHTS for the HT-1080-IDH1KD cell line; HT-1080 IDH1 knockdown viability, ATP luminescence, 48 h; Potency, µM (doses to about 46.1 µM), without a hit: top-dose activity, negative = toxicity, actives largely listed as cytotoxic; actives 2% (n = 360,000); AID 686971, 2013;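 note: 0% = DMSO wells and -100% = cell-free medium wells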
#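 IDH1KD HT-1080 cells, 750/well, RPMI + 5% FBS; compound pinned after 2 h settling; 48 h, 37 °C; CellTiter-Glo luminescence; % activity normalised to DMSO and no-cell wells; curves fitted, classed by r2 and efficacy.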
# HepG2 tox: qHTS for Inhibitors of TGF-b: Cytotox Counterscreen. HepG2 CAGA-GFP viability, ATP luminescence, 18 h. Potency, µM (series often up to 46.1 µM), for the others: at the highest dose activity change, negative = cytotoxicity, usual class: cytotoxic. actives 0.76% (n = 410,000). AID 588856, 2011
#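 CellTiter-Glo luminescence gave cytotoxicity after 18 hours at 37 degrees C. The cells were HepG2 CAGA-GFP in 1% FBS DMEM, stimulated with 500 pg/mL TGF-beta after compound addition. %Activity was normalised to no-cell wells (complete cell-killing) and DMSO (no toxicity), and curves were fitted and classified.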
# S2 tox: Viability Counterscreen for Primary qHTS for Inhibitors of ATXN expression; S2 cells (HEK-293 line with an ATXN2-luciferase reporter) viability, CellTiter-Fluor protease fluorescence, 24 h; Potency, µM (series often up to 56.7 µM), usual class: cytotoxic; actives 0.49% (n = 400,000); note: nearly all actives have a fitted effect of over 40% in size
# TGFb inhibitor: qHTS for Inhibitors of TGF-b; HepG2 CAGA-GFP TGF-b/SMAD3 reporter, GFP fluorescence, 18 h; TGF-beta stimulated, 500 pg/mL final; Potency, µM (highest dose often 46.1 µM), without a hit: at the top dose activity, negative = inhibition, usual class: inhibitors; AID 588855, 2011; actives 1.2% (n = 410,000); note: % is set by controls: 0 for no effect and ±100 for the full control effect; nearly all actives have a fitted effect of over 65% in size
#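 Smad-responsive CAGA-GFP expression was quantified in HEPG2 cells exposed to compounds and 500 pg/mL final TGF-beta for 18 h at 37 degrees C; unstimulated wells defined full inhibition.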
# Starred values were filed as active, the others as inactive; i = inactive; ? = inconclusive; nt = no result given; [ ] = dose if it differs, or a comment. Calls come from the whole dose curve; as a rule, active = well fitted curve in the direction sought with a large enough effect; inconclusive = small, poorly fitted or top-dose-only effect, or another doubt; inactive = no such curve, though single readings can be large; an effect the other way counts as inactive or inconclusive. Potency is the fitted concentration of half-maximal effect.
SMILES,ATXN2 expr inh,HT1080-NT tox,HT1080 IDH1KD tx,HepG2 tox,S2 tox,TGFb inhibitor
Cc1ccc(NC(=O)C(c2ccccc2)c2ccccc2)c(O)c1,-6%,-24%,-25%,-25%,i,16µM*
CN1/C(=C\C(=O)COC(=O)c2ccco2)C(C)(C)c2ccccc21,-36%,-1%,6%,-24%,i,-24%
CCOc1ccc(CNC(=O)Cn2cc3c(n2)-c2c(oc(C(=O)N4CCOCC4)c2C)CC3)cc1,nt,nt,nt,-18%,nt,?
COc1ccc(CCNC(=O)CCCCn2c(=O)c3ccccc3n(Cc3ccc(Cl)cc3)c2=O)cc1OC,-38%,nt,nt,-1%,?,-15%
COc1ccccc1NC(=O)CN1CCOCC1,-31%,7%,4%,7.9µM*,i,0%
COc1ccc(-c2cc(C(=O)NN)[nH]n2)cc1OC,-19%,?,?,-3%,nt,-16%
COc1ccc(Cc2[nH]n3c(=O)cc(C(C)C)nc3c2-c2ccccc2)cc1,22µM*,?,?,11µM*,?,?
O=C(N/N=C/c1ccccc1)c1c(O)c2ccccc2[nH]c1=O,-36%,-7%,-24%,2%,?,2%
CCNc1nc(NCC)n2c(SCC(=O)Nc3cccc(Cl)c3)nnc2n1,-16%,-2%,1%,3%,i,3%
COc1ccc(/C=N/NC(=O)CCn2cnc(-c3ccccc3)c2-c2ccccc2)cc1,-18%,3.3µM*,3.3µM*,-35%,i,11µM*
O=C(CCCCCN1C(=O)c2cccc3cccc(c23)C1=O)NCc1cccnc1,-20%,2.9µM*,2.3µM*,32%,i,-2%
CN(CC(=O)NC1CC1)S(=O)(=O)c1ccc(F)cc1,-8%,4%,0%,0%,i,-8%
O=C(CC1(O)C(=O)N(CCc2ccccc2)c2ccc(Br)cc21)c1ccccc1O (stereo not drawn),nt,nt,nt,-89%,nt,?
Nc1cc(Nc2ccccc2)ccn1,-15%,-1%,-10%,1%,i,-1%
CC(=O)N1CCN(c2ccc(OCc3nn(C)c(C)c3-c3cccc4c(CCCOc5cccc6ccccc56)c(C(=O)O)n(Cc5cccnc5)c34)cc2)CC1,140%,nt,nt,nt,nt,nt
COC(=O)c1ccc(C)c(NS(=O)(=O)c2ccc(C)c([N+](=O)[O-])c2)c1,12%,-24%,?,-40%,i,0%
COc1cccc(-c2ccc(NC(=O)C3CCCN(Cc4cnn(C)c4)C3)cc2)c1 (stereo not drawn),-22%,?,16µM*,-29%,?,-23%
O=C(Nc1ccncc1)C1C(=O)c2ccccc2N(Cc2ccccc2)C1=O (stereo not drawn),nt,nt,nt,-39%,nt,-16%
CC(=O)c1ccc(N2CCN(S(=O)(=O)c3ccc4c(c3)CC(C)N4C(=O)C3CCC3)CC2)cc1 (stereo not drawn),7%,nt,nt,2%,i,-1%
CCN(CC)CCC(c1ccc2c(c1)OCO2)c1c(OC)cc(OC)c2ccc(=O)oc12 (stereo not drawn),10%,-3%,0%,-16%,10µM*,0%
N/C(=N\OC(=O)Nc1ccccc1)c1ncc([N+](=O)[O-])s1,?,?,21µM*,8.9µM*,?,11µM*
COc1ccc(C(=O)c2cc([N+](=O)[O-])ccc2N2CCOCC2)cc1,-6%,?,0.15µM*,-23%,?,?
CC(C)(C)c1ccc(CC(=O)N2CCC2(C)C(=O)NCc2ccc(Cl)cc2)cc1 (stereo not drawn),0%,?,26µM*,-31%,i,?
CCNC(=O)c1c(C)[nH]c(C(=O)OCC)c1C,2%,10%,-1%,2%,i,0%
NCc1cn(Cc2ccccc2)nc1-c1ccccc1,nt,nt,nt,-3%,nt,11%
SMILES,ATXN2 expr inh,HT1080-NT tox,HT1080 IDH1KD tx,HepG2 tox,S2 tox,TGFb inhibitor
COc1ccc(/C=N/NC(=O)c2cc(OC)c(OC)c(OC)c2)cc1CN1CCc2cc(OC)c(OC)cc2C1C (stereo not drawn),-20%,?,13µM*,-34%,i,?
O=C(CC(c1ccccc1)c1ccccc1)Nc1ccc(Cl)cn1,-31%,?,15µM*,4%,i,8%
COc1ccc(Br)cc1CNC(=O)c1cc2n(n1)CCCN(Cc1ccc(C)cc1)C2=O,-19%,nt,nt,-18%,?,?
O=[N+]([O-])c1ccc(/C=N/Nc2ccnc3cc(Cl)ccc23)o1,-27%,?,?,20µM*,?,?
CC(C)c1ccc(S(=O)(=O)/N=C2\C=C(NS(=O)(=O)c3ccccc3)C(=O)c3ccccc32)cc1,-5%,-27%,?,-46%,?,?
CCCCOC(=O)c1c(C)oc2ccc(NS(=O)(=O)c3ccc(F)cc3C)cc12,?,nt,nt,-106%,?,14µM*
COc1ccc(CCNC(=O)Cn2c(=O)nc(-c3ccccc3)c3ccccc32)cc1OC,nt,nt,nt,-72%,nt,-13%
O=C(/C=C/c1ccncc1)c1ccc2c(c1)OCCO2,-8%,?,18µM*,-88%,?,?
Cc1cc(C(C)(C)C)cc(C)c1Cn1c2[n+](c3ccc(C(F)(F)F)cc31)CCCCC2,?,15µM*,?,-51%,i,?
Nc1nc2c(c(=O)[nH]1)N(C=O)C(CNc1ccc(C(=O)N[C@@H](CCC(=O)O)C(=O)O)cc1)CN2 (stereo partly drawn),nt,nt,nt,nt,i,nt
Cc1cccc(N2C(=O)CSC23C(=O)N(Cc2cccc(C(F)(F)F)c2)c2ccccc23)c1 (stereo not drawn),?,nt,nt,-13%,i,?
CN(CC(=O)NC(=O)NCc1ccco1)Cc1nc2ccccc2c(=O)[nH]1,3%,?,11µM*,-1%,i,?
COc1ccccc1-c1cc(C(F)(F)F)nc(S(C)(=O)=O)n1,?,?,18µM*,-116%,32µM*,?
CC(=O)c1ccc(N2CCN(C(=O)c3cc4c(s3)-c3ccccc3OC4)CC2)cc1,1%,nt,nt,2%,i,13%
Cc1cc(C(=O)Nc2nc3c(s2)CCCC3)cs1,-21%,6.3µM*,?,-7%,i,-3%
O=C(Nc1ccc(F)cc1F)c1sccc1SCc1cccc(C(F)(F)F)c1,2%,10%,1%,-7%,i,?
COc1ccc(OC)c(C(=O)N2CCc3c(cnc(C)c3CNS(=O)(=O)N(C)C)C2)c1,nt,nt,nt,nt,i,nt
COc1ccc(-c2cc(C3C4C=CCCC4(C)C(=O)N3Cc3ccccc3)ccc2F)cc1OC (stereo not drawn),nt,nt,nt,-16%,nt,?
CN(C)c1ccc(CNS(=O)(=O)c2ccc3[nH]c4c(c3c2)CCCCC4)cc1,49%,nt,nt,-41%,i,?
O=C(NCCCN1CCCC1)c1cc2c(Cl)nc3ccccc3c2s1,?,?,21µM*,-24%,?,-16%
